For 8 compounds, growth results are on record in PubChem BioAssay (NCI).

The panel holds about 83,000 compounds, 20% with a hit somewhere; the sample as a whole holds those more often.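 In brief: 96-well plates, 48 h treatment, single concentration, percent growth endpoint.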 Unmarked numbers belong to inactive results. The source made the active and inactive calls. Rule for the calls: active = growth percent below 10; inactive = the rest.

Some test systems named below: RPMI-8226 leukemia; OVCAR-8 ovarian; OVCAR-5 ovarian; OVCAR-4 ovarian; SK-OV-3 ovarian; IGROV1 ovarian; OVCAR-3 ovarian; HS 578T breast; NCI/ADR-RES ovarian; T-47D breast; BT-549 breast; MDA-MB-435 melanoma; SW-620 colon; MCF7 breast; HCT-116 colon; HCC-2998 colon; KM12 colon.
Experiment in all cases: NCI-60 one-dose screen, 48 h (100 = growth as untreated, 0 = no growth, -100 = all killed)
Holding throughout (details): 10 µM unless noted

Turning to `CN(C)c1ccc(/C=C(\C#N)c2nc3ccccc3c(=O)[nH]2)cc1`, the growth is 140% with RPMI-8226 leukemia; 97.1% in the test with OVCAR-8 ovarian; 86.8% in the test with OVCAR-5 ovarian; 29.9% in the test on OVCAR-4 ovarian; 114% with SK-OV-3 ovarian; -10.8% (active) with IGROV1 ovarian. In addition, the growth in the test with OVCAR-3 ovarian is 114%; in the test with HS 578T breast it was 71.4%; with NCI/ADR-RES ovarian it was 76.9%; with T-47D breast, 92.1%; in the test with BT-549 breast, 87.9%; with MDA-MB-435 melanoma, 86.7%. Moreover, the growth in the test on SW-620 colon is 82.6%; in the test on MCF7 breast, 73.5%; with HCT-116 colon, 76.9%; in the test on HCC-2998 colon, 84.8%; with KM12 colon it was 79.9%.
In the case of `O=C(/C(=N/O)S(=O)(=O)c1ccccc1)c1cccs1`, the growth in the test on RPMI-8226 leukemia is 101%; in the test on OVCAR-8 ovarian it was 104%; in the test on OVCAR-5 ovarian it was 118%; in the test with OVCAR-4 ovarian it was 113%; in the test with SK-OV-3 ovarian it was 94%; with IGROV1 ovarian, 109%. The growth in the test with OVCAR-3 ovarian is 109%; in the test on HS 578T breast it was 118%; in the test with NCI/ADR-RES ovarian, 97.3%; in the test on T-47D breast it was 93.2%; with BT-549 breast, 103%; in the test with MDA-MB-435 melanoma, 105%. Further, the growth in the test with SW-620 colon was 117%; in the test with MCF7 breast it was 98%; with HCT-116 colon, 96.4%; with HCC-2998 colon, 93.2%; with KM12 colon it was 107%.
For the compound `O=C1/C(=C/c2ccc([N+](=O)[O-])s2)Oc2ccc(Br)cc21`, the growth in the test with RPMI-8226 leukemia was -6.04% (active); with OVCAR-8 ovarian, -6.92% (active); with OVCAR-5 ovarian, -66.8% (active); in the test on OVCAR-4 ovarian, -75.8% (active); in the test with SK-OV-3 ovarian, -34.3% (active); with IGROV1 ovarian it was -45.9% (active). Moreover, the growth with OVCAR-3 ovarian was -65.3% (active); with HS 578T breast it was 16.2%; with NCI/ADR-RES ovarian it was -31.2% (active); with T-47D breast it was -55.7% (active); in the test with BT-549 breast, -46.2% (active); in the test with MDA-MB-435 melanoma, -69.5% (active). In addition, the growth in the test on SW-620 colon is -63.5% (active); with MCF7 breast, -25.2% (active); in the test on HCT-116 colon, -71.5% (active); in the test with HCC-2998 colon, -79.9% (active); in the test with KM12 colon it was -51.3% (active).
Consider `C[C@]12CC[C@@H]3c4ccc(O)c([N+](=O)[O-])c4CC[C@H]3[C@@H]1CC[C@@H]2NS(=O)(=O)c1cccc(Br)c1`, for which the growth in the test on RPMI-8226 leukemia was 10.7%; in the test with OVCAR-8 ovarian, 40%; in the test with OVCAR-5 ovarian it was 88.2%; with OVCAR-4 ovarian, 40.4%; in the test on SK-OV-3 ovarian it was 80.3%; in the test on IGROV1 ovarian, 34.8%. The growth in the test with OVCAR-3 ovarian is 28.5%; in the test with HS 578T breast, 62.5%; in the test on NCI/ADR-RES ovarian, 26.8%; with T-47D breast, 24.6%; in the test on BT-549 breast, 29.3%; with MDA-MB-435 melanoma it was 10.7%. For the same compound, the growth in the test with SW-620 colon is 44.5%; in the test with MCF7 breast it was 14.6%; in the test on HCT-116 colon it was 21.8%; with HCC-2998 colon, 51.2%; in the test with KM12 colon, 17.4%.
`C/C(=N/N=C(N)N)c1ccc(Cl)cc1`: the growth is 89.8% in the test on RPMI-8226 leukemia; 110% in the test on OVCAR-8 ovarian; 87.8% in the test with OVCAR-5 ovarian; 92.9% in the test on OVCAR-4 ovarian; 89.5% in the test with SK-OV-3 ovarian; 14.6% with IGROV1 ovarian. Besides, the growth with OVCAR-3 ovarian is 110%; in the test on HS 578T breast it was 272%; in the test with NCI/ADR-RES ovarian, 86.5%; in the test with T-47D breast, 79.3%; in the test on BT-549 breast, -0.709% (active); in the test on MDA-MB-435 melanoma, 71.7%. For the same compound, the growth with SW-620 colon was 112%; in the test with MCF7 breast, 83.9%; in the test on HCT-116 colon, 85.7%; in the test with HCC-2998 colon, 57.8%; in the test with KM12 colon, 93.2%.
Turning to `COC(=O)[C@]12CC[C@@H](C)[C@H](C)[C@@H]1C1=CC[C@@H]3[C@@]4(C)C[C@@H](OC(=O)c5ccco5)[C@H](O)[C@@](C)(CO)[C@@H]4[C@H](O)C[C@@]3(C)[C@]1(C)CC2`, the growth in the test with RPMI-8226 leukemia is -64.7% (active); in the test with OVCAR-8 ovarian, -76.1% (active); in the test on OVCAR-5 ovarian, -85.3% (active); in the test on OVCAR-4 ovarian, -67.9% (active); with SK-OV-3 ovarian, -97.2% (active); in the test on IGROV1 ovarian, -65% (active). In addition, the growth with OVCAR-3 ovarian was -93.8% (active); in the test with HS 578T breast, -39.9% (active); in the test on NCI/ADR-RES ovarian, -80.6% (active); in the test with T-47D breast, -68.3% (active); in the test on BT-549 breast, -68.1% (active); with MDA-MB-435 melanoma, -86.7% (active). The growth was -81.4% (active) in the test with SW-620 colon; -73.7% (active) in the test with MCF7 breast; -63.3% (active) with HCT-116 colon; -89.1% (active) in the test on HCC-2998 colon; -85.8% (active) with KM12 colon.
As for `O=C(CSc1nnc(Nc2ccccc2)s1)NCCc1ccc(F)cc1`, the growth in the test on RPMI-8226 leukemia was 145%; with OVCAR-8 ovarian it was 117%; in the test on OVCAR-5 ovarian it was 92.9%; in the test on OVCAR-4 ovarian it was 102%; in the test with SK-OV-3 ovarian, 113%; in the test on IGROV1 ovarian, -2.38% (active). Also, the growth was 113% in the test with OVCAR-3 ovarian; 119% in the test on HS 578T breast; 99.3% in the test with NCI/ADR-RES ovarian; 94.8% with T-47D breast; 109% in the test on BT-549 breast; 101% in the test with MDA-MB-435 melanoma. Moreover, the growth in the test with SW-620 colon was 103%; in the test on MCF7 breast, 109%; with HCT-116 colon it was 99.8%; with HCC-2998 colon, 99.3%; in the test on KM12 colon, 111%.
Regarding `COc1ccc2nc3cc(Cl)ccc3c(N3CCN(c4ccnc(Nc5ccc(F)cc5)n4)CC3)c2c1`, the growth with RPMI-8226 leukemia is 63.4%; with OVCAR-8 ovarian it was 75.8%; with OVCAR-5 ovarian it was 95%; in the test on OVCAR-4 ovarian, 64.8%; in the test on SK-OV-3 ovarian, 111%; in the test on IGROV1 ovarian it was 87.5%. Moreover, the growth was 82.4% in the test on OVCAR-3 ovarian; 94.2% in the test with HS 578T breast; 71.3% in the test on NCI/ADR-RES ovarian; 54.5% with T-47D breast; 88.3% in the test on BT-549 breast; 74.5% with MDA-MB-435 melanoma. Moreover, the growth in the test on SW-620 colon is 89.2%; with MCF7 breast it was 48.8%; with HCT-116 colon, 41.4%; in the test on HCC-2998 colon, 79.5%; in the test on KM12 colon, 79.1%.
